A number with no mark means an inactive call. A call without a number means that no potency is given here. Calls of active or inactive are those of the source. Calls come from the whole dose curve; as a rule, active = well fitted curve in the direction sought with a large enough effect in the repeat runs; inconclusive = weak or mixed curves; inactive = flat fitted curve, though single readings scatter.
Assay: qHTS assay to test for compound auto fluorescence at 460 nm (blue) in HepG2 cell free culture (AID 720685)
Conditions: Cell-free culture medium, blue autofluorescence 405/460 nm; series mostly up to 91.3 µM
Text: U.S. Tox21 Program National Center for Advancing Translational Sciences [NCATS] NIH Chemical Genomics Center [NCGC] U.S. Environmental Protection Agency [EPA] National Institutes of Environmental Health Sciences [NIEHS] National Toxicology Program [NTP] U.S. Food and Drug Administration [FDA] Tox21 Assay Overview: Compound auto fluorescence often interferes with screening of the compound library against various biological targets and signaling pathways. Some of these compounds may have fluorophoric properties. Such properties may interfere with the assay outputs resulting in false positives and/or negatives. To decrease such complications and ensure the compound activities are relevant in terms of biological response, the Tox21 10K compound library was screened for auto fluorescence. From the fluorophores used as reporter signals in our screening assays, the auto fluorescence equivalencies of compounds against three fluorophores have been evaluated: Triamterene, Fluorescein and Rose Bengal sodium for blue, green and red fluorescence, respectively. The fluorescence intensities were measured using Excitation/Emission wavelengths at 405/460nm, 485/535nm and 540/590nm for blue, green and red labels, respectively. This assay includes the blue fluorescence data.
Tox21 Assay Protocol Summary: 5 uL of culture medium (MEM containing 10% FBS) per well was dispensed into black wall/clear bottom 1536-well plates using a Multidrop Combi Dispenser (ThermoFisher Scientific, Waltham, MA). After 23 nL compound or DMSO vehicle was transferred into assay plate by a pintool work station (Kalypsys, San Diego, CA), fluorescence intensities in the assay plates were measured by an Envision (PerkinElmer, Shelton, CT) plate reader using three labels for measuring blue, green and red fluorescence at […] 460, 535 and 590nm respectively.

| SMILES | Potency | fluorescence, % of fluorescent control |
| --- | --- | --- |
| CC(C)(O)c1coc(S(=O)(=O)NC(=O)Nc2c3c(cc4c2CCC4)CCC3)c1 | inactive |  |
| Cc1ccc(S(=O)(=O)NC(=O)NC2CCCCC2)cc1 | inactive |  |
| CN1CCCN(C(c2ccccc2)c2ccc(Cl)cc2)CC1 (stereo not given) | inactive |  |
| Cc1ccc2c(c1)CCCN2 | inactive |  |
| c1ccc(CNc2ncnc3c2ncn3C2CCCCO2)cc1 (stereo not given) | inactive |  |
| CC(C)(C)NCC(O)COc1cccc2c1C[C@H](O)[C@H](O)C2 (stereo not given in full) |  | 0.0077% [at 18.6 µM] |
| CC(C)(C)C1(CCc2ccc(Cl)cc2)CO1 (stereo not given) | inactive |  |
| Cc1c[nH]c2ccccc12 | inactive |  |
| CC1CCCO1 (stereo not given) | inactive |  |
| CCC1CCC(CCC(=O)O)C1 (stereo not given) | inactive |  |
| CC(C)N(C)C | inactive |  |
| CC(=O)C(=O)CC(C)C | inactive |  |
| ClC1=C(Cl)C1(Cl)Cl | inactive |  |
| CCNc1nc(N)nc(Cl)n1 | inactive |  |
| CC[C@H]1OC(=O)[C@H](C)[C@@H](O[C@H]2C[C@@](C)(OC)[C@@H](O)[C@H](C)O2)[C@H](C)[C@@H](O[C@@H]2O[C@H](C)C[C@H](N(C)C)[C@H]2O)[C@](C)(O)C[C@@H](C)/C(=N\OCOCCOC)[C@H](C)[C@@H](O)[C@]1(C)O | inactive |  |
| O=C1c2ccccc2C(=O)c2c(O)ccc(O)c21 | inactive |  |
| CNc1c2c(nn1C)CCCC2 | inactive |  |
| O=C(Oc1ccccc1)c1ccc2ccccc2c1O | inactive |  |
| O=C(O)CNC(=O)c1ccccc1I | inactive |  |
| CCCCCCC(O)CCCCCCCCCCC(=O)OC (stereo not given) | inactive |  |

| SMILES | Potency | fluorescence, % of fluorescent control |
| --- | --- | --- |
| CC[C@H]1OC(=O)[C@H](C)[C@@H](O[C@H]2C[C@@](C)(OC)[C@@H](O)[C@H](C)O2)[C@H](C)[C@@H](O[C@@H]2O[C@H](C)C[C@H](N(C)C)[C@H]2O)[C@](C)(O)C[C@@H](C)C(=O)[C@H](C)[C@@H](O)[C@]1(C)O | inactive |  |
| CCCCC[C@H](O)/C=C/[C@H]1[C@H](O)CC(=O)[C@@H]1C/C=C\CCCC(=O)O | inactive |  |
| COC(C)(C)OC | inactive |  |
| CC(=O)NCCO | inactive |  |
| C=CCOC(=O)COCCC(C)C | inactive |  |
| CC(C)(C)C(O)/C=C/c1ccc2c(c1)OCO2 (stereo not given) | inactive |  |
| CC(=O)C(C)=O | inactive |  |
| CC12CC3CC(C)(C1)CC(N)(C3)C2 | inactive |  |
| O=C(O)c1ccc(O)cc1O | inactive |  |
| [Cl][Nd]([Cl])[Cl] | inactive |  |
| CCCCCCOC(=O)CCCCC | inactive |  |
| COc1cc(C(C)=O)ccc1OCCCN1CCC(c2noc3cc(F)ccc23)CC1 | inactive |  |
| CCCCOC(=O)CCCCC(=O)OCCCC | inactive |  |
| CC1CCc2nccnc21 (stereo not given) | inactive |  |
| CCCCCCCCCCCCCOC(=O)CCSCCC(=O)OCCCCCCCCCCCCC |  | -0.0714% [at 18.6 µM] |
| COc1ccc2nc(S(=O)Cc3ncc(C)c(OC)c3C)[nH]c2c1 (stereo not given) | inactive |  |
| O=C(O)c1cccc(Oc2ccccc2)c1 | inactive |  |
| CN=C(N)NC(=O)Nc1c(C)cccc1C | inactive |  |
| CO[C@@H]1[C@@H](OC)[C@H](C)[C@@](O)(CC(=O)O)O[C@H]1[C@H](C)[C@H]1O[C@@]2(CC[C@@](C)([C@H]3CC[C@@](C)([C@@H]4O[C@@H]([C@H]5O[C@](C)(O)[C@H](C)C[C@@H]5C)C[C@@H]4OC4C[C@H](OC)[C@@H](OC)[C@H](C)O4)O3)O2)C[C@H](O)[C@H]1C (stereo not given in full) | inactive |  |
| Nc1ccc(NC(=O)c2ccc(N)cc2)cc1 | inactive |  |
